In the library only some 7.5% were active in any assay of this set; here they are far more common.
SMN2 splice up: increases expression of the SMN2 splice variant; HEK293 SMN2-luciferase splicing reporter, luminescence, 30-36 h; Potency, µM (top dose mostly 46.1 µM), usual class: activators; hit rate 2.8% among 210,000; also: nearly all actives have a fitted effect of over 55% in size
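qHTS luciferase splicing reporter: luminescence rises when SMN2 exon 7 is included in transfected HEK293 cells. Compound exposure lasted 30-36 h at 37C, with 4.5 mM final sodium butyrate as control, followed by a ONE-Glo read.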
NPC1 promoter act: NPC1 promoter activation; Huh7 NPC1 promoter luciferase reporter, 24 h; Potency, µM (top dose mostly 9.22 µM), most hits filed as activators; hit rate 2.4% among 320,000; AID 485313; also: nearly all actives have a fitted effect of over 60% in size
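Stable NPC1-promoter luciferase Huh7 line; cpd (DMSO) 24 h, 37 °C, 5% CO2; Amplite luciferase reagent 10 min RT; luminescence readout. qHTS format.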
Rab9 promoter act: Rab9 promoter activation; Huh7 Rab9 promoter-luciferase reporter, luminescence, 24 h; Potency, µM (series often up to 9.22 µM), usual class: activators; hit rate 2.8% among 320,000; also: nearly all actives have a fitted effect of over 60% in size
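Cells were plated at 1500 per well in reduced-serum medium with 10% FBS and left 2 h. Compound in DMSO was then added for 24 h at 37 °C. Reporter signal was read by luminescence after 10 min with luciferase detection reagent.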
FLuc counter: firefly luciferase modulation, counter-screen for miR-21 project; hit rate 6.9% among 360,000; purified FLuc, Km substrates, luminescence inhibition; P08659; Potency, µM (series often up to 57.5 µM), usual class: inhibitors; also: nearly all actives have a fitted effect of over 55% in size
Target sequence (P08659 whole entry, looked up): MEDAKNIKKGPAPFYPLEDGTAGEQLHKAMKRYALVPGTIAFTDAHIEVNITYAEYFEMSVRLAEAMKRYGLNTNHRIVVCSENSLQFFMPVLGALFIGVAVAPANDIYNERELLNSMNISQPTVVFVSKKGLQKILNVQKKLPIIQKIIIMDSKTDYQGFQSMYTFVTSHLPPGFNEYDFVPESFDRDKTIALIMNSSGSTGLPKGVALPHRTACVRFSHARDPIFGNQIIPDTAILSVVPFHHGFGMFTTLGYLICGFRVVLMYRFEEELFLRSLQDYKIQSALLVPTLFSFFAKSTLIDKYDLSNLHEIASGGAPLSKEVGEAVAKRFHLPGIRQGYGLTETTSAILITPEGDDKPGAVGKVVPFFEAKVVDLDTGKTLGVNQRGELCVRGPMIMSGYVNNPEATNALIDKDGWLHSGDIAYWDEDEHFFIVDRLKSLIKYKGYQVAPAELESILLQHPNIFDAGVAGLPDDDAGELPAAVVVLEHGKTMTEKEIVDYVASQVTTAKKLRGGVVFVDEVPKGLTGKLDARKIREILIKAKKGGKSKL
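Biochemical qHTS of compounds, final roughly 60 µM downward over six points, against 10 nM purified firefly luciferase using Km concentrations of substrates (10 uM D-luciferin, 10 uM ATP) in Tris acetate pH 7.5 buffer; luminescence output.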
ELG1 genotoxic: induces genotoxicity in HEK293T cells with luciferase-tagged ELG1. Potency, µM (titrated, usually from 46 µM), actives largely listed as activators. HEK293T ELG1-luciferase reporter, luminescence, 16 h. hit rate 1.3% among 330,000; also: nearly all actives have a fitted effect of over 60% in size
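Quantitative HTS format in 1536-well plates. HEK293T ELG1-luciferase reporter cells receive test compound and are incubated 16 hr at 37 °C, 5% CO2; ONE-Glo added, 30 min room temperature, then luminescence read.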
KinaseGlo FLuc: Kinase-Glo luciferase inhibition (counter-screen); Q27757; AID 1379; Potency, µM (series often up to 38.3 µM), most hits filed as inhibitors; hit rate 0.28% among 200,000; Kinase-Glo luciferase, ATP luminescence, 8 min; also: nearly all actives have a fitted effect of over 60% in size
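Luminescence was the read-out, taken after 8-minute incubation at ambient temperature. Luciferase turned over luciferin with 10 uM ATP in imidazole pH 7.2 buffer containing KCl, MgCl2, Tween 20 and BSA.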
Of the large screens only hits and unclear results are named; the others gave an inactive call. Calls follow the shape of the dose curve; as a rule, active = well fitted curve in the direction sought with a large enough effect; inconclusive = small, poorly fitted or top-dose-only effect, or another doubt; inactive = no such curve, though single readings can be large; an effect the other way counts as inactive or inconclusive.

CC(C)CN(CC(C)C)C(=O)c1cc2c(=O)n3ccccc3nc2s1	none (no result: SMN2 splice up, KinaseGlo FLuc)
O=C(O)Cc1ccc(NC(=O)Nc2ccc3c(c2)OCO3)cc1	Rab9 promoter act inconclusive, FLuc counter 9.5µM, ELG1 genotoxic inconclusive (no result: SMN2 splice up, KinaseGlo FLuc)
CCOC(=O)c1sc2ccccc2c1OC(=O)c1ccccc1	none
CCCCN(C(=O)c1cc(CC)c(C)s1)c1c(N)n(CCC)c(=O)[nH]c1=O	none (no result: SMN2 splice up, KinaseGlo FLuc)
Cc1ccc(Nc2ncnc3nc[nH]c23)cc1Cl	SMN2 splice up inconclusive, NPC1 promoter act 3.55µM, Rab9 promoter act 3.16µM, FLuc counter inconclusive, ELG1 genotoxic 5.8µM
O=C(O)CCCN1C(=O)/C(=C\C(Cl)=C\c2ccccc2)SC1=S	FLuc counter 9.5µM (no result: SMN2 splice up, KinaseGlo FLuc)
CCOc1ccc(/C=C/C(=O)c2ccccc2)cc1OC	NPC1 promoter act inconclusive, Rab9 promoter act inconclusive, FLuc counter 4.26µM, ELG1 genotoxic inconclusive
CC(=O)c1cccc(NC(=O)c2cc(C(C)C)on2)c1	SMN2 splice up inconclusive, NPC1 promoter act 0.63µM, Rab9 promoter act 4.5µM, FLuc counter 6.7µM, ELG1 genotoxic 9.2µM
O=C(NCCO)c1cc(-c2cc(C(=O)NCCO)c3ccccc3n2)nc2ccccc12	none (no result: SMN2 splice up, KinaseGlo FLuc)
COc1ccc(C2CC(c3ccc(OC)c(OC)c3)=NN2S(C)(=O)=O)cc1 (stereo not given)	NPC1 promoter act 1µM, Rab9 promoter act 0.5µM, FLuc counter 8.5µM, ELG1 genotoxic inconclusive (no result: SMN2 splice up, KinaseGlo FLuc)
O=C(Nc1ccc(F)cc1F)C1CCN(S(=O)(=O)c2ccc3[nH]c(=O)ccc3c2)CC1	none (no result: SMN2 splice up, NPC1 promoter act, Rab9 promoter act, ELG1 genotoxic, KinaseGlo FLuc)
Cc1ccc(C)c(-c2nc3cc(N)ccc3o2)c1	SMN2 splice up 11µM, Rab9 promoter act inconclusive, FLuc counter 13µM, ELG1 genotoxic 10µM
Cc1ccccc1OCC(=O)Nc1ccncc1	FLuc counter inconclusive (no result: SMN2 splice up, KinaseGlo FLuc)
FC(F)Oc1ccccc1/C=N/Nc1nc2ccccc2o1	NPC1 promoter act inconclusive, Rab9 promoter act 4µM, FLuc counter inconclusive (no result: SMN2 splice up, KinaseGlo FLuc)
Fc1ccc2nc(N3CCOCC3)sc2c1	SMN2 splice up inconclusive, NPC1 promoter act inconclusive, Rab9 promoter act inconclusive, FLuc counter inconclusive, ELG1 genotoxic inconclusive
COc1ccc(OCC(=O)OCc2cc(=O)n3nc(C4CC4)sc3n2)cc1	none (no result: SMN2 splice up, NPC1 promoter act, Rab9 promoter act, ELG1 genotoxic, KinaseGlo FLuc)
O=C(Cn1cc(Cl)c([N+](=O)[O-])n1)NCCC1=CCCCC1	none (no result: SMN2 splice up, KinaseGlo FLuc)
CC(=Nc1ccccc1)c1sc2ccccc2c1O	SMN2 splice up 11µM, Rab9 promoter act inconclusive, FLuc counter 1.5µM, ELG1 genotoxic 2.9µM
C(=N\NC1=Nc2cccc3cccc1c23)/c1ccccn1	FLuc counter 1.5µM, ELG1 genotoxic inconclusive
Cc1cccc(C(C)C)c1NC(=O)Cc1ccc(S(=O)(=O)N2CCOCC2)s1	none (no result: SMN2 splice up, KinaseGlo FLuc)
CCc1ccccc1NS(=O)(=O)c1ccc2c(c1)CCCN2C(=O)C1CCC1	none (no result: SMN2 splice up, NPC1 promoter act, Rab9 promoter act, ELG1 genotoxic, KinaseGlo FLuc)
COc1cccc(Cn2c(C3CC3)nc3ccc(NC(=O)c4ccco4)cc3c2=O)c1	none
Cc1ccc(OCC(=O)NCC2(N3CCOCC3)CCCCC2)cc1C	none (no result: SMN2 splice up, NPC1 promoter act, Rab9 promoter act, ELG1 genotoxic, KinaseGlo FLuc)
Oc1ccc(Nc2ncnc3ccccc23)cc1	FLuc counter inconclusive (no result: SMN2 splice up, KinaseGlo FLuc)
CS(=O)(=O)c1ccc2nc(NC(=O)c3ccccc3Br)sc2c1	NPC1 promoter act 2.82µM, Rab9 promoter act inconclusive, FLuc counter 9.53µM, ELG1 genotoxic inconclusive (no result: SMN2 splice up, KinaseGlo FLuc)
CC1=NN(c2ccccc2)C(=O)C1N=Nc1cccc(O)c1 (stereo not given)	NPC1 promoter act inconclusive, FLuc counter 8.49µM, ELG1 genotoxic inconclusive (no result: SMN2 splice up, KinaseGlo FLuc)
CC1=C(C(=O)Nc2ccccc2)C(c2cccnc2)n2nc(SCc3ccccc3F)nc2N1 (stereo not given)	none (no result: NPC1 promoter act, Rab9 promoter act, ELG1 genotoxic, KinaseGlo FLuc)
C=CCn1c(COc2cc(C)ccc2C(C)C)nnc1SCC(=O)c1c(N)n(C)c(=O)n(C)c1=O	FLuc counter 4.8µM
CS(=O)(=O)NCc1nnc(SCc2ccc(C(F)(F)F)cc2)o1	none (no result: SMN2 splice up, KinaseGlo FLuc)
O=C(Nc1ccc2c(c1)OCO2)c1c(F)cccc1F	SMN2 splice up 10µM, NPC1 promoter act 3.5µM, Rab9 promoter act 3.2µM, FLuc counter 12µM, ELG1 genotoxic inconclusive
Cc1ccc2oc(-c3cccc(NC(=O)c4ccc(Br)o4)c3C)nc2c1	FLuc counter 7.6µM
C/C(=N\NC(=O)C1=NNC(=O)C1C)c1cccs1 (stereo not given)	SMN2 splice up inconclusive, NPC1 promoter act inconclusive, Rab9 promoter act 3.98µM, FLuc counter inconclusive, ELG1 genotoxic inconclusive, KinaseGlo FLuc 10µM
CCOC(=O)N1CCN(C(=O)c2ccc3oc(CCCc4ccccc4)nc3c2)CC1	NPC1 promoter act 1.6µM, Rab9 promoter act 1.6µM, FLuc counter 6µM, ELG1 genotoxic inconclusive (no result: SMN2 splice up, KinaseGlo FLuc)

Screening results as filed in PubChem.
